TIM10 inh: inhibits growth of TIM10 yeast strain; inhibition, % at 10 µM; AID 463195; S. cerevisiae TIM10 strain growth, BacTiter-Glo luminescence, 24 h; 1.4% of 330,000 active;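 active = inhibition of 40% or more at the single tested concentration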;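 note: wild-type TIM10 isogenic control strain grown at permissive 25 °C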
NALP3 yeast inh: NALP3 inhibition in yeast; inhibition, % at 10 µM; Yeast reconstituted NLRP3/ASC/caspase-1, beta-gal luminescence, 24 h; 0.39% of 330,000 active;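 active = inhibition of 50% or more; inactive = inhibition below 50%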;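 note: plate controls were induced DMSO wells for no effect and uninduced yeast grown without galactose for full effect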
tim10-1 inh: tim10-1 yeast growth inhibition; S. cerevisiae tim10-1 ts strain growth, BacTiter-Glo, 24 h; inhibition, % at 20 µM; 2.2% of 330,000 active;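 active = inhibition of at least 40%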;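 note: mutant grown at 25 °C; 0% = DMSO wells with yeast and 100% = wells holding no yeast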
PfHsp90 set2: growth inhibition of yeast expressing Plasmodium Hsp90; S. cerevisiae expressing PfHsp90, BacTiter-Glo ATP, 48 h; yeast lacking PDR1 and PDR3 efflux regulators; inhibition, % at 9.4 µM; 0.32% of 310,000 active;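 active = every replicate shows inhibition above about 80%, whatever the replicate mean, limit read from the data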;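 note: 0% = DMSO neutral controls and 100% = 20 µM radicicol positive controls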
tim23-1 inh: tim23-1 yeast growth inhibition. S. cerevisiae tim23-1 growth, BacTiter-Glo luminescence, 24 h. inhibition, % at 20 µM. 1.3% of 330,000 active;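 active = growth inhibition of the mutant yeast at or above 50%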;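 note: temperature-sensitive mutant grown at 25 °C; plate controls were DMSO-treated mutant yeast for no effect and medium wells lacking yeast for full effect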
tim10-1 conf: confirmation of tim10-1 mutant yeast growth inhibitors | shares compounds with tim10-1 inh | S. cerevisiae tim10-1 ts strain growth, BacTiter-Glo, 24 h | inhibition, % at 20 µM | 56% of 7,400 active | AID 463213;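 active = inhibition of yeast growth at or above a set limit in either of two repeat tests at 20 µM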;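 note: tim10-1 mutant grown at permissive 25 °C to find synthetic lethal compounds; 0% = DMSO yeast wells and 100% = medium wells without yeast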
The depositor's hits bear a star. A selection: hits, their analogues and other compounds. The true share with any hit is near 3.7%.

Results for CC(C)(C)C(=O)OCc1nc(-c2ccc(Cl)cc2)cs1 ?
TIM10 inh: 24.5; NALP3 yeast inh: 18.3; tim10-1 inh: 44.7*; PfHsp90 set2: -17.0; tim23-1 inh: 23.0; tim10-1 conf: 42.0*

How did COC(=O)c1ccc(NC(=O)CSc2nncn2-c2ccccn2)cc1 do in these assays?
TIM10 inh: 11.8; NALP3 yeast inh: -7.9; tim10-1 inh: -1.2; PfHsp90 set2: 11.2; tim23-1 inh: 3.2

What do the screens show for `N/C(=N\OC(=O)CCCOc1ccccc1)c1ccc([N+](=O)[O-])cc1`?
TIM10 inh: 28.1; NALP3 yeast inh: 15.3; tim10-1 inh: 54.8*; PfHsp90 set2: 15.5; tim23-1 inh: 22.6; tim10-1 conf: 41.8*

Results for CCc1ccc(-c2cc3c(=O)n(CC(=O)NCCCN4CCC(Cc5ccccc5)CC4)nc(C)n3n2)cc1 ?
TIM10 inh: -38.3; NALP3 yeast inh: 2.2; tim10-1 inh: 52.8*; PfHsp90 set2: -1.9; tim23-1 inh: 35.9; tim10-1 conf: -79.8

What do the screens show for `COc1ccccc1NC(=O)c1cc(S(=O)(=O)NC2CCCC2)ccc1F`?
TIM10 inh: 22.5; NALP3 yeast inh: -30.2; tim10-1 inh: 48.2*; PfHsp90 set2: -16.0; tim23-1 inh: 19.7; tim10-1 conf: 9.2

How did COc1cc(C(=O)NCCCNC(=O)c2cc(OC)c(OC)c(OC)c2)cc(OC)c1OC do in these assays?
TIM10 inh: -10.8; NALP3 yeast inh: -10.0; tim10-1 inh: -21.1; tim23-1 inh: -6.0

Results for O=C1Nc2ccc(F)cc2C12SCCS2 ?
TIM10 inh: 8.2; NALP3 yeast inh: 15.9; tim10-1 inh: 23.8; PfHsp90 set2: 6.1; tim23-1 inh: 28.0

What do the screens show for `CC1CCC2(CC1)C(Nc1cccc(Cl)c1)=NC(=S)N2CC#N` (stereo not given)?
TIM10 inh: 30.5; NALP3 yeast inh: -11.4; tim10-1 inh: 43.0*; PfHsp90 set2: -25.1; tim23-1 inh: 40.9; tim10-1 conf: 39.3*

Results for Cc1ccc(C(=O)Nc2ccc(Nc3ccccc3)cc2)c(Cl)c1 ?
TIM10 inh: -20.4; NALP3 yeast inh: 19.9; tim10-1 inh: -18.7; PfHsp90 set2: 5.9; tim23-1 inh: -5.2

How did O=C(N/C(=C\c1cn(-c2ccccc2)nc1-c1ccccc1)C(=O)N1CCOCC1)c1ccccc1 do in these assays?
TIM10 inh: -16.8; NALP3 yeast inh: 10.5; tim10-1 inh: 14.8; tim23-1 inh: -14.8

What do the screens show for `CCCn1nc(NS(C)(=O)=O)c2cc3cccc(C)c3nc21`?
TIM10 inh: 27.3; NALP3 yeast inh: 19.3; tim10-1 inh: 42.4*; tim23-1 inh: 34.1; tim10-1 conf: 35.0*

Results for Cc1sc(N2CCN(S(=O)(=O)c3ccc4c(c3)NC(=O)CO4)CC2)nc1-c1ccccc1 ?
TIM10 inh: 11.3; NALP3 yeast inh: 10.6; tim10-1 inh: 47.1*; PfHsp90 set2: -158.2; tim23-1 inh: -0.9; tim10-1 conf: -20.1

What do the screens show for `O=C(CC1C=CCC1)Nc1ccccc1` (stereo not given)?
PfHsp90 set2: 13.9

Results for C=CCN1C(=O)C(CC(=O)NCC)SC1=Nc1ccccc1CC (stereo not given) ?
TIM10 inh: 6.9; NALP3 yeast inh: 6.5; tim10-1 inh: 14.3; PfHsp90 set2: -8.1; tim23-1 inh: 19.2

How did CCCCC(CCC(=O)O)(C(=O)OCC)c1csc(Nc2ccccc2)n1 (stereo not given) do in these assays?
TIM10 inh: 16.2; NALP3 yeast inh: 7.4; tim10-1 inh: 42.1*; PfHsp90 set2: -18.8; tim23-1 inh: 24.1; tim10-1 conf: 11.4

How did O=S(=O)(N/N=C1/CC(c2ccccc2)Oc2ccccc21)c1ccc(Br)cc1 (stereo not given) do in these assays?
TIM10 inh: 28.7; NALP3 yeast inh: -13.0; tim10-1 inh: 40.9*; tim23-1 inh: 29.3; tim10-1 conf: 29.3*

What do the screens show for `CC(C)C[C@@H](C(=O)NCC1CCCO1)N1C(=O)N2CCc3c([nH]c4ccccc34)[C@@]2(C)C1=O` (stereo not given in full)?
TIM10 inh: 11.0; NALP3 yeast inh: 1.4; tim10-1 inh: 5.2; PfHsp90 set2: 10.7; tim23-1 inh: 19.6

Results for CC(=O)c1cccc(NC(=S)NC(=O)c2cncc(Br)c2)c1 ?
TIM10 inh: 15.4; NALP3 yeast inh: 14.5; tim10-1 inh: 34.3; PfHsp90 set2: -14.4; tim23-1 inh: 36.4

Results for NC(=NCCc1ccccc1)NC(=O)c1cc(Cl)ccc1O ?
TIM10 inh: 29.9; NALP3 yeast inh: 18.5; tim10-1 inh: -22.7; PfHsp90 set2: -20.6; tim23-1 inh: 37.6

What do the screens show for `CCS(=O)(=O)N1Cc2ccccc2CC1C(=O)Nc1nc(C)cs1` (stereo not given)?
TIM10 inh: 19.8; NALP3 yeast inh: 9.0; tim10-1 inh: 14.3; PfHsp90 set2: -16.5; tim23-1 inh: 6.9

How did Cc1ccccc1-c1nc(CS(=O)CC(=O)NCCc2ccc(Cl)cc2)c(C)o1 (stereo not given) do in these assays?
TIM10 inh: 6.5; NALP3 yeast inh: 8.4; tim10-1 inh: 44.0*; PfHsp90 set2: 3.0; tim23-1 inh: 26.5; tim10-1 conf: -6.8

Results for COc1ccccc1N1CCN(C(=O)c2cc(-c3ccc(F)cc3)[nH]c2C)CC1 ?
TIM10 inh: 14.5; NALP3 yeast inh: 11.2; tim10-1 inh: 43.0*; PfHsp90 set2: 3.2; tim23-1 inh: 40.1; tim10-1 conf: 40.5*

What do the screens show for `O=C(Cc1ccc([N+](=O)[O-])cc1)N/N=C/c1ccccc1F`?
TIM10 inh: 6.1; NALP3 yeast inh: 10.2; tim10-1 inh: 0.5; PfHsp90 set2: -15.3; tim23-1 inh: 13.1

What do the screens show for `O=C(CN(C(=O)CCC(=O)Nc1ccccn1)c1ccccc1F)NCc1ccc2c(c1)OCO2`?
TIM10 inh: -9.7; NALP3 yeast inh: -4.5; tim10-1 inh: 7.6; PfHsp90 set2: 46.9; tim23-1 inh: -0.1

How did CCN(CC)c1ccc(C2Nc3cccc4cccc(c34)N2)c(O)c1 do in these assays?
TIM10 inh: 18.9; NALP3 yeast inh: -2.7; tim10-1 inh: 42.7*; PfHsp90 set2: 1.9; tim23-1 inh: 29.0; tim10-1 conf: 27.2

How did CC[N+]1(C)CCC(O)(c2ccc(OC)cc2)C(C(=O)c2ccc(OC)cc2)C1 (stereo not given) do in these assays?
PfHsp90 set2: 9.1

How did CCCN1CCN(C(=O)C2CCN(S(=O)(=O)c3c(C)noc3/C=C/c3ccc(C)cc3)CC2)CC1 do in these assays?
TIM10 inh: 12.4; NALP3 yeast inh: 17.9; tim10-1 inh: 54.0*; PfHsp90 set2: 13.6; tim23-1 inh: 30.4; tim10-1 conf: 28.2*

Results for O=C(/C=C/c1cccc([N+](=O)[O-])c1)NCCSCc1ccc(Cl)cc1 ?
TIM10 inh: 25.4; NALP3 yeast inh: 11.7; tim10-1 inh: 45.3*; PfHsp90 set2: 8.4; tim23-1 inh: 27.8; tim10-1 conf: 21.8

Results for COc1ccc(OC)c(S(=O)(=O)N2C(C)CCCC2C)c1 (stereo not given) ?
TIM10 inh: 13.1; NALP3 yeast inh: 13.8; tim10-1 inh: 42.5*; PfHsp90 set2: 3.3; tim23-1 inh: 30.2; tim10-1 conf: 22.1

High-throughput results as filed in PubChem.
